# Assay results published in the supplement of paper PMC6522484.
# ± gives the standard deviation of the averaged measurements.
# Legend:
# DLD1 [1] = assay: cell viability (CellTiter-Glo) relative to plate median (fraction of plate median); higher = more viable cells; conditions: 5 µM; treatment time 24 h; reporter: 7TFP
# Outline: (§1)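 Two independent replicates were averaged for each reported value. Library compounds were applied at a final 5 µM for 24 h to colorectal cancer cell lines stably expressing lentiviral TCF/Wnt firefly luciferase reporters. Firefly luciferase or CellTiterGlo luminescence from each well was normalised to the plate median.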
# HCT116 = assay: as above; conditions: 5 µM; treatment time 24 h; reporter: TCF4/Wnt
# Outline: as §1
# SW480 [2] = assay: as above; conditions: 5 µM; treatment time 24 h; reporter: 7TFP
# Outline: as §1
# DLD1 [3] = assay: TCF/Wnt firefly luciferase reporter signal relative to plate median (fraction of plate median); higher = higher Wnt reporter signal; conditions: 5 µM; treatment time 24 h; reporter: 7TFP
# Outline: as §1
# SW480 [4] = assay: as above; conditions: 5 µM; treatment time 24 h; reporter: 7TFP
# Outline: as §1
Structure (SMILES),cell viability (DLD1 [1]),cell viability (HCT116),cell viability (SW480 [2]),TCF/Wnt firefly luciferase reporter signal (DLD1 [3]),TCF/Wnt firefly luciferase reporter signal (SW480 [4])
Cc1cc2nc3c(=O)[nH]c(=O)nc-3n(C[C@H](O)[C@H](O)[C@H](O)CO)c2cc1C,0.984 ± 0.052,0.919 ± 0.051,0.974 ± 0.016,1.07 ± 0.035,0.907 ± 0.021
N=C(N)NC(=N)Nc1ccccc1,0.96 ± 0.014,0.969 ± 0.034,0.958 ± 0.021,0.946 ± 0.052,0.99 ± 0.015
COc1ccc2cc3[n+](cc2c1OC)CCc1cc2c(cc1-3)OCO2,1.04 ± 0.021,0.984 ± 0.011,1.02 ± 0.091,1.1 ± 0.085,0.954 ± 0.053
CC(=O)CC(c1ccccc1)c1c(O)c2ccccc2oc1=O (stereo not given),1.02 ± 0.056,1.14 ± 0.078,0.989 ± 0.073,0.935 ± 0.062,1.12 ± 0.028
C#C[C@]1(O)CC[C@H]2[C@@H]3CCc4cc(O)ccc4[C@H]3CC[C@@]21C,0.934 ± 0.016,0.972 ± 0.054,0.9755 ± 0.0092,1.08 ± 0.078,1.04 ± 0.021
N[C@@H](Cc1cc(I)c(Oc2ccc(O)c(I)c2)c(I)c1)C(=O)O [LIOTHYRONINE (L- isomer) SODIUM],0.994 ± 0.093,1.04 ± 0.091,1.11 ± 0.064,1.14 ± 0.17,1.055 ± 0.0071
CC(=O)C[C@@H]1C[C@H](O)c2c(O)cccc2C1=O [Bhimanone],1.06 ± 0.035,1.03 ± 0.035,1.05 ± 0.14,1.11 ± 0.035,1.12 ± 0.057
C[C@@H]1C[C@H]2O[C@@H]2/C=C\C=C\C(=O)Cc2c(Cl)c(O)cc(O)c2C(=O)O1 [Radicicol],1.07 ± 0.035,0.802 ± 0.086,1.07 ± 0.099,0.898 ± 0.16,0.785 ± 0.035
Cc1onc(-c2c(Cl)cccc2Cl)c1C(=O)N[C@@H]1C(=O)N2[C@@H]1SC(C)(C)[C@@H]2C(=O)O,0.935 ± 0.027,1.05 ± 0.073,0.972 ± 0.036,1 ± 0.042,1.15 ± 0.16
COCCCOc1cc(C[C@@H](C[C@H](N)[C@@H](O)C[C@H](C(=O)NCC(C)(C)C(N)=O)C(C)C)C(C)C)ccc1OC,0.99 ± 0.029,0.962 ± 0.068,0.974 ± 0.0057,0.991 ± 0.07,1.07 ± 0.021
C[C@H](CCC(=O)O)[C@H]1CC[C@H]2[C@@H]3[C@H](O)C[C@@H]4C[C@H](O)CC[C@]4(C)[C@H]3C[C@H](O)[C@]12C,0.99 ± 0.043,1.07 ± 0.15,1.04 ± 0.066,1.02 ± 0.13,1.07 ± 0.035
CC(=O)Nc1ccc(S(=O)(=O)c2ccc(NC(C)=O)cc2)cc1,0.966 ± 0.1,0.94 ± 0.012,0.931 ± 0.012,1.09 ± 0.035,1.05 ± 0.042
CCCCCCCCCCCCCCCC(=O)OC/C=C(C)/C=C/C=C(C)/C=C/C1=C(C)CCCC1(C)C,0.986 ± 0.048,1.07 ± 0.035,0.9965 ± 0.0021,0.885 ± 0.1,1.01 ± 0.073
COc1cc(-c2cc(=O)c3c(O)c(OC)c(OC)c(OC)c3o2)cc(OC)c1OC,0.948 ± 0.073,1.06 ± 0.098,0.956 ± 0.02,1.02 ± 0.028,0.936 ± 0.021
O=C(O)CN(CCN(CC(=O)O)CC(=O)O)CC(=O)O.[Na+].[Na+].[Na+],0.914 ± 0.021,0.948 ± 0.088,1.01 ± 0.035,1.02 ± 0.12,1.11 ± 0.13
CC(=O)O[C@H]1C(=O)[C@@]2(C)[C@H]([C@H](OC(=O)c3ccccc3)[C@]3(O)C[C@H](OC(=O)[C@H](O)[C@@H](NC(=O)c4ccccc4)c4ccccc4)C(C)=C1C3(C)C)[C@]1(OC(C)=O)CO[C@@H]1C[C@@H]2O,0.901 ± 0.03,0.498 ± 0.016,1.11 ± 0.092,0.792 ± 0.27,0.755 ± 0.23
CC(CCc1ccc(O)cc1)NCCc1ccc(O)c(O)c1 (stereo not given),1.01 ± 0.018,1.06 ± 0.18,1 ± 0.037,0.928 ± 0.058,1.02 ± 0.088
CCCC(C(=O)OCCN(CC)CC)(c1ccccc1)c1ccccc1,1.03 ± 0.098,0.972 ± 0.04,1.03 ± 0.028,1.22 ± 0.22,1.06
CC(=O)OC1CCC2(C)C(=CCC3C2CCC2(C)C(C(C)CCCC(C)C)CCC32)C1 (stereo not given),1.04 ± 0.021,1.05 ± 0.12,0.964 ± 0.051,1.11 ± 0.19,1.11 ± 0.15
Cc1c(C(N)=O)cc([N+](=O)[O-])cc1[N+](=O)[O-],0.985 ± 0.035,0.926 ± 0.15,0.981 ± 0.056,0.9 ± 0.05,0.9925 ± 0.0064
CC(=O)O[C@H]1C[C@@H](OC(C)=O)C(C)(C)C2CC(=O)[C@]3(C)C(CC[C@@]4(C)[C@H](c5ccoc5)OC(=O)[C@H]5O[C@]543)[C@]21C (stereo not given in full),0.983 ± 0.0099,0.998 ± 0.046,1.02 ± 0.076,1.06 ± 0.11,1.03 ± 0.028
CN(C)CCN(Cc1ccccc1)c1ccccn1,0.9435 ± 0.0078,0.925 ± 0.13,1 ± 0.022,1 ± 0.25,1.03 ± 0.05
N[C@@H](C(=O)O)[C@@H](O)[C@H](O)[C@H](O)CO,0.989 ± 0.073,0.95 ± 0.021,1.01 ± 0.02,1 ± 0.14,0.996 ± 0.034
CCOC(=O)c1ccc(N)cc1,1 ± 0.05,0.903 ± 0.076,1.005 ± 0.0071,0.9395 ± 0.0092,0.897 ± 0.09
Cc1ccccc1N1C(=O)c2cc(S(N)(=O)=O)c(Cl)cc2NC1C (stereo not given),1.06 ± 0.078,1.02 ± 0.035,1.02,1.03 ± 0.072,0.938 ± 0.19
CN(C)[C@@H]1C(O)=C(C(N)=O)C(=O)[C@@]2(O)C(O)=C3C(=O)c4c(O)ccc(Cl)c4[C@@](C)(O)[C@H]3C[C@@H]12,1.05 ± 0.028,1.1 ± 0.085,1.02 ± 0.014,1.11 ± 0.13,0.99 ± 0.0042
CS(=O)(=O)c1ccc(C2=C(c3ccccc3)C(=O)OC2)cc1,1 ± 0.037,1.04 ± 0.042,0.9705 ± 0.0035,1.19 ± 0.092,1.05 ± 0.071
CCCN(CCC)C(=O)C(CCC(=O)O)NC(=O)c1ccccc1 (stereo not given),0.921 ± 0.057,1.06 ± 0.035,0.904 ± 0.024,1.01 ± 0.024,1.06 ± 0.05
CC(C)NC[C@@H](O)COc1cccc2ccccc12,1.09 ± 0.057,1.06,1.11 ± 0.11,1.01 ± 0.021,1.01 ± 0.05
